From PubChem BioAssay (Tox21)
Inconclusive results are not listed. Calls of active or inactive are those of the source. Unless noted, calls follow the shape of the dose curve; as a rule, active = well fitted curve in the direction sought with a large enough effect in the repeat runs; inconclusive = weak or mixed curves; inactive = no such curve, though single readings can be large; an effect the other way counts as inactive or inconclusive.

Assays:
[1] = qHTS assay to identify small molecule agonists of the peroxisome proliferator-activated receptor delta (PPARd) signaling pathway - cell viability counter screen (AID 743211); also: nearly all actives have a fitted effect of over 55% in size
Procedure, shortened: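 Viability was measured as CellTiter-Glo luminescence (30 min, room temperature) in the same wells as the beta-lactamase readout. GeneBLAzer PPARd UAS-bla HEK293H cells received compound after 5 h plating and were incubated 17 h at 37 C.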

[2] = molecular target: Peroxisome proliferator-activated receptor delta (Homo sapiens) (UniProt Q03181); assay: qHTS assay to identify small molecule agonists of the peroxisome proliferator-activated receptor delta (PPARd) signaling pathway (AID 743212; calls by dose curve)
Procedure, shortened: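 GeneBLAzer PPARd UAS-bla HEK293H cells (beta-lactamase reporter under UAS control), plated and rested 5 h at 37 C, then exposed to compounds in DMSO at 37 C; LiveBLAzer B/G FRET substrate added, 2 h room temperature, fluorescence read.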

[3] = molecular target: Peroxisome proliferator-activated receptor delta (Homo sapiens) (UniProt Q03181); assay: qHTS assay to identify small molecule antagonists of the peroxisome proliferator-activated receptor delta (PPARd) signaling pathway (AID 743215; active = well fitted inhibition curve with a large enough effect in the signal ratio in the repeat runs, not every such curve was filed as active; the % refers to the signal ratio;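 also: cells stimulated with agonist L165041 at 300 nM final during compound exposure; series mostly up to about 62 µM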)
Procedure, shortened: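 PPARd-bla HEK293H cells (UAS-bla reporter) preincubated 5 h, then given compound plus 300 nM final L165041 agonist for 17 h at 37 C. Beta-lactamase activity read by LiveBLAzer B/G FRET substrate fluorescence after 2 h at room temperature.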

[4] = qHTS assay to identify small molecule agonists of the farnesoid-X-receptor (FXR) signaling pathway - cell viability counter screen (AID 743218); also: nearly all actives have a fitted effect of over 45% in size
Procedure, shortened: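 FXR-UAS-bla HEK 293T cells exposed to compounds for 16 h at 37C. Cytotoxicity read in the same wells by CellTiter-Glo luminescence after 30 min at room temperature, following the beta-lactamase FRET read.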

[5] = molecular target: Bile acid receptor (Homo sapiens) (UniProt Q96RI1); assay: qHTS assay to identify small molecule agonists of the farnesoid-X-receptor (FXR) signaling pathway (AID 743220; active = well fitted activation curve with a large enough effect in the signal ratio in the repeat runs, not every such curve was filed as active; the % refers to the signal ratio)
Procedure, shortened: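 Beta-lactamase reporter under UAS control in GeneBLAzer FXR HEK 293T cells (5000/well) measured with LiveBLAzer FRET substrate after 2 h at room temperature. Compound exposure lasted 16 h at 37C.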

[6] = qHTS assay to identify small molecule antagonists of the farnesoid-X-receptor (FXR) signaling pathway - cell viability counter screen (AID 743221; active = well fitted cell-killing curve with a large enough effect in the repeat runs, not every such curve was filed as active; also: nearly all actives have a fitted effect of over 50% in size)
Procedure, shortened: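 Cytotoxicity counter screen run in the FXR-bla reporter wells: HEK 293T cells exposed to compound with 50 uM (final) chenodeoxycholic acid for 16 h, 37 C, then viability measured by CellTiter-Glo luminescence after 30 min, room temperature.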

[7] = qHTS assay to identify small molecule antagonists of the peroxisome proliferator-activated receptor delta (PPARd) signaling pathway - cell viability counter screen (AID 743213); also: nearly all actives have a fitted effect of over 50% in size
Procedure, shortened: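 Cytotoxicity counter screen: CellTiter-Glo luminescence read 30 min after addition, in the same wells as the reporter assay. There, PPARd UAS-bla HEK293H cells (3000/well) were treated 17 h at 37 C with compound and 300 nM L165041.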

[8] = molecular target: Vitamin D3 receptor (Homo sapiens) (UniProt P11473); assay: qHTS assay to identify small molecule agonists of the vitamin D receptor (VDR) signaling pathway (AID 743222; calls by dose curve)
Procedure, shortened: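 VDR-bla cells plated 4 h at 37 C, then exposed to compounds for 16 h at 37 C. Beta-lactamase reporter activity measured by fluorescence after 2 h room-temperature loading with LiveBLAzer B/G FRET substrate.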

[9] = molecular target: Vitamin D3 receptor (Homo sapiens) (UniProt P11473); assay: qHTS assay to identify small molecule antagonists of the vitamin D receptor (VDR) signaling pathway (AID 743223; active = well fitted inhibition curve with a large enough effect in the signal ratio in the repeat runs, not every such curve was filed as active; the % refers to the signal ratio)
Procedure, shortened: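 Antagonist mode: compound added to VDR-bla cells alongside agonist 1alpha,25-dihydroxyvitamin D3 (3 nM final), incubation 16 h at 37C. Read-out is LiveBLAzer FRET fluorescence, 2 h at room temperature.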

[10] = molecular target: Bile acid receptor (Homo sapiens) (UniProt Q96RI1); assay: qHTS assay to identify small molecule antagonists of the farnesoid-X-receptor (FXR) signaling pathway (AID 743217; active = well fitted inhibition curve with a large enough effect in the signal ratio in the repeat runs, not every such curve was filed as active; the % refers to the signal ratio)
Procedure, shortened: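 FXR-UAS-bla HEK 293T cells (beta-lactamase reporter) given compound plus chenodeoxycholic acid (50 uM final), 16 h at 37C. LiveBLAzer B/G FRET substrate added for 2 h at room temperature; fluorescence read.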

Measured: Potency

Peroxisome proliferator-activated receptor delta (Homo sapiens), sequence (Q03181 whole entry, looked up): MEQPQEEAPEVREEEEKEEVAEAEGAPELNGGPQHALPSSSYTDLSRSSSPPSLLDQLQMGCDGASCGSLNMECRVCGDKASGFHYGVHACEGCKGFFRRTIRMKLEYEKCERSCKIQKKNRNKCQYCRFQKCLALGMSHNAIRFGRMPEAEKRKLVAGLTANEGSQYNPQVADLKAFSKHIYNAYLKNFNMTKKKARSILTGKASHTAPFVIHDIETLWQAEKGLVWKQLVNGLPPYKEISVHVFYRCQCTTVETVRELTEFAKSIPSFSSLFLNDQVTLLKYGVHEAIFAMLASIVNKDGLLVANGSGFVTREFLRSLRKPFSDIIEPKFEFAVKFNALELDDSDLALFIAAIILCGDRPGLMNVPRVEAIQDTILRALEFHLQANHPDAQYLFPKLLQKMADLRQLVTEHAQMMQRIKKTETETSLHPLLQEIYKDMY
Bile acid receptor (Homo sapiens), sequence (Q96RI1 whole entry, looked up): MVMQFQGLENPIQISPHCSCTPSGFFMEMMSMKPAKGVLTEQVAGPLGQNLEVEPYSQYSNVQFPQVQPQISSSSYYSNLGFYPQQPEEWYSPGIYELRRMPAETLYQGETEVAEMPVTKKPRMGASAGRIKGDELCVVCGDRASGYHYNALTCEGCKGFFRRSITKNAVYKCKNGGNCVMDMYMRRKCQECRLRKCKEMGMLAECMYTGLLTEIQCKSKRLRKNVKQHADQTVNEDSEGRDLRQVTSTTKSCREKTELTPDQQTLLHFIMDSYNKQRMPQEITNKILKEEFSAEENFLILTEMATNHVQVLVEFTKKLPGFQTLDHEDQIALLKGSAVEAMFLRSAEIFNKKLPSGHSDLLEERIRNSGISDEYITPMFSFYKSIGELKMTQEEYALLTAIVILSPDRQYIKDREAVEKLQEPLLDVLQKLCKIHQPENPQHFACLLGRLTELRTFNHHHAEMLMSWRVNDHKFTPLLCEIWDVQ
Vitamin D3 receptor (Homo sapiens), sequence (P11473 whole entry, looked up): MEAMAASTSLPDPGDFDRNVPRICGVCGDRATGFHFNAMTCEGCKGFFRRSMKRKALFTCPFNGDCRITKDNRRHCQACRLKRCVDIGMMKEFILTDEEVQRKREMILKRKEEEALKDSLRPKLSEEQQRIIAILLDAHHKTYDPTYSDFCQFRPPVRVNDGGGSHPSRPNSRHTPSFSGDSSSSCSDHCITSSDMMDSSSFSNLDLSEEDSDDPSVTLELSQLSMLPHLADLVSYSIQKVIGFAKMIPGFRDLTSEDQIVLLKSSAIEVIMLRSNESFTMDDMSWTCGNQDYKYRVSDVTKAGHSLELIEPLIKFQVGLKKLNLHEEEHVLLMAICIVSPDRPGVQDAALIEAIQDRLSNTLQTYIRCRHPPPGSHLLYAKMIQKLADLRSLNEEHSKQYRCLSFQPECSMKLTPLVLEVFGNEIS

CCC[CH2][Sn]([Cl])([Cl])[Cl]
inactive: [1] | [2] | [3] | [4] | [5] | [6]

C=CC(N)=O
inactive: [1] | [2] | [7] | [3] | [4] | [6] | [8] | [9]

NCCc1ccc(O)cc1
inactive: [1] | [2] | [3] | [4] | [6]

CCCCCCCCCCCC#N
inactive: [1] | [2] | [3] | [4] | [5] | [6] | [8] | [9]

O=C1CCCN1
inactive: [1] | [2] | [3] | [4] | [5] | [6]

CC(C#N)CCC#N (stereo unspecified)
inactive: [1] | [2] | [7] | [3] | [4] | [6] | [8] | [9]

CCOP(=S)(OCC)Oc1cnc2ccccc2n1
inactive: [1] | [2] | [3] | [4] | [5] | [6]

O=NN1CCCC1
inactive: [1] | [2] | [7] | [3] | [5] | [6] | [8] | [9]

O=c1n(Cl)c(=O)n(Cl)c(=O)n1Cl
inactive: [1] | [2] | [7] | [3] | [4] | [6] | [8] | [9]

CC(C)(Cl)Cl
inactive: [1] | [2] | [7] | [3] | [4] | [6] | [8] | [9]

COCCl
inactive: [1] | [2] | [3] | [10] | [4] | [5] | [6] | [8] | [9]

CC1OC(C)OC(C)O1 (stereo unspecified)
inactive: [1] | [2] | [3] | [4] | [5] | [6]

CC(C)NC(=O)N1CC(=O)N(c2cc(Cl)cc(Cl)c2)C1=O
inactive: [1] | [2] | [3] | [4] | [6]

CC(C)OC(=O)Nc1cccc(Cl)c1
inactive: [1] | [2] | [3] | [4] | [5] | [6] | [8] | [9]

Nc1c(Cl)c(Cl)nc(C(=O)O)c1Cl
inactive: [1] | [2] | [3] | [4] | [6]

ClCCBr
inactive: [1] | [2] | [3] | [4] | [6]

c1ccc(OP(Oc2ccccc2)Oc2ccccc2)cc1
inactive: [1] | [7] | [4] | [6] | [8] | [9]

CC(Oc1ccc(Cl)cc1Cl)C(=O)O (stereo unspecified)
inactive: [1] | [4] | [5] | [6] | [8] | [9]

O=c1ccc(=O)[nH][nH]1
inactive: [1] | [7] | [4] | [5] | [6] | [8] | [9]

CCOP(OCC)OCC
inactive: [1] | [4] | [5] | [6]

O=C(O)c1ccccn1
inactive: [1] | [7] | [4] | [6]

COC(=O)c1ccccc1N
inactive: [1] | [2] | [3] | [4] | [6] | [8] | [9]

[O-][Cl+2]([O-])O
inactive: [1] | [7] | [4] | [5] | [6] | [8] | [9]

CC(=O)C=C(C)C
inactive: [1] | [4] | [6] | [8] | [9]

NCC(O)c1ccc(O)cc1 (stereo unspecified)
inactive: [1] | [4] | [6] | [8] | [9]

C1CN2CCN1CC2
inactive: [1] | [7] | [4] | [6] | [8] | [9]

CCCCOC(=O)c1ccccc1C(=O)OCCCC
inactive: [1] | [7] | [4] | [6] | [8] | [9]

CN(C)N=O
inactive: [1] | [7] | [10] | [4] | [5] | [6] | [8] | [9]

Nc1ccccc1C(=O)O
inactive: [1] | [7] | [4] | [5] | [6] | [8] | [9]

O=Cc1cccc(Oc2ccccc2)c1
inactive: [1] | [2] | [3] | [4] | [6] | [8] | [9]

CC(Br)C(=O)O (stereo unspecified)
inactive: [1] | [2] | [3] | [4] | [6] | [8] | [9]

Cc1ccccc1O
inactive: [1] | [2] | [3] | [4] | [6] | [8] | [9]

OCCN(CCO)CCO
inactive: [1] | [7] | [4] | [6]

CN(C)CCO
inactive: [1] | [2] | [3] | [4] | [6] | [8] | [9]

O=[N+]([O-])c1ccc(Oc2ccc(Cl)cc2Cl)cc1
inactive: [1] | [2] | [3] | [6] | [8] | [9]

Clc1cccc(Cl)c1Cl
inactive: [1] | [2] | [3] | [4] | [6] | [8] | [9]

O=c1[nH]c(=O)[nH]c(=O)[nH]1
inactive: [1] | [2] | [3] | [4] | [6] | [8] | [9]

CCN(CC)c1ccccc1
inactive: [1] | [4] | [5] | [6] | [8] | [9]

CCCCCOC(=O)c1ccccc1C(=O)OCCCCC
inactive: [1] | [7] | [4] | [6] | [8] | [9]

Cc1ccc(N)cc1Cl
inactive: [1] | [4] | [6] | [8] | [9]

Cc1[nH]c(=O)n(C(C)(C)C)c(=O)c1Cl
inactive: [1] | [7] | [4] | [5] | [6]

CCc1cccc(C)c1N(C(=O)CCl)C(C)COC (stereo unspecified)
inactive: [1] | [7] | [4] | [6] | [8] | [9]

O=C(NC(=O)c1c(F)cccc1F)Nc1cc(Cl)c(OC(F)(F)C(F)C(F)(F)F)cc1Cl (stereo unspecified)
inactive: [1] | [7] | [10] | [4] | [5] | [6] | [8] | [9]

CC(C)OC(=O)Nc1ccccc1
inactive: [1] | [7] | [4] | [6] | [8] | [9]

CC(NC(C)(C)C)C(=O)c1cccc(Cl)c1 (stereo unspecified)
inactive: [1] | [7] | [4] | [6] | [8] | [9]

CON(C)C(=O)Nc1ccc(Cl)c(Cl)c1
inactive: [1] | [2] | [3] | [4] | [6] | [8] | [9]

c1ccc2c(c1)Oc1ccccc1O2
inactive: [1] | [7] | [4] | [5] | [6] | [8]

C#CC(C)(C)NC(=O)c1cc(Cl)cc(Cl)c1
inactive: [1] | [2] | [3] | [4] | [6] | [8] | [9]

Cc1cccc([N+](=O)[O-])c1
inactive: [1] | [2] | [10] | [4] | [5] | [6] | [8] | [9]

O=NN1CCCCCCC1
inactive: [1] | [7] | [10] | [4] | [5] | [6]

CC(C)(C)OOC(=O)c1ccccc1
inactive: [1] | [2] | [3] | [4] | [6] | [8] | [9]

CN1C(=O)CN=C(c2ccccc2)c2cc(Cl)ccc21
inactive: [1] | [7] | [4] | [5] | [6] | [8] | [9]

COC(=O)c1ccccc1C(=O)OC
inactive: [1] | [7] | [5] | [6] | [8] | [9]
